The record followed here is PubChem BioAssay (NCI).

The panel holds about 79,000 compounds, 15% with a hit somewhere; the sample as a whole holds those more often. Values without a mark were called inactive. Calls of active or inactive are those of the source. Rule as the data show it: active = growth inhibition above about 70%; inactive = the rest.

Assay [1] in a line: NCI Yeast Anticancer Drug Screen. Data for the rad50 strain (AID 155).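 Also: 0% = growth of vehicle-only cultures of the same strain.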 To be noted: S. cerevisiae rad50 strain growth inhibition, hits give high values; at 50.0 µM unless noted. Summed up: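 Inhibition values express reduced yeast growth in compound-treated cultures relative to vehicle-treated controls.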
Assay [2] can be described thus: NCI Yeast Anticancer Drug Screen. Data for the mec2-1 strain (AID 157). To be noted: S. cerevisiae mec2-1 strain, hits give high values; at 50.0 µM unless noted. Summed up: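 Strain: mec2-1 (DNA repair/cell cycle alteration). Compound exposure, then growth measured; inhibition expressed relative to vehicle.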
A short description of assay [3]: NCI Yeast Anticancer Drug Screen. Data for the sgs1 mgt1 strain (AID 161).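 Also: 0% = growth of cultures given vehicle only.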 To be noted: S. cerevisiae sgs1 mgt1 strain, hits give high values; at 50.0 µM unless noted. The essentials: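 Mutant yeast exposed to compound; growth scored against vehicle-only wells.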
Assay [4] is described as follows: NCI Yeast Anticancer Drug Screen. Data for the cln2 rad14 strain (AID 165).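 Also: 0% = growth equal to vehicle treated cultures.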 Conditions: S. cerevisiae cln2 rad14 strain, hits give high values; at 50.0 µM unless noted. The essentials: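 Compounds are applied to the cln2 rad14 yeast strain, and growth is then compared with that of vehicle-treated cultures to give inhibition.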
Assay [5] in a line: NCI Yeast Anticancer Drug Screen. Data for the bub3 strain (AID 167). To be noted: S. cerevisiae bub3 mutant strain, hits give high values; at 50.0 µM unless noted. Summed up: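 Steps: expose the mutant yeast strain to compound; grow alongside vehicle-treated cultures; measure growth; express inhibition against the vehicle cultures.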
Assay [6] is described as follows: NCI Yeast Anticancer Drug Screen. Data for the mlh1 rad18 strain (AID 175). To be noted: S. cerevisiae mlh1 rad18 strain growth inhibition, hits give high values; at 50.0 µM unless noted. Summed up:
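Read-out is yeast growth inhibition, calculated against vehicle-only controls. The compound was applied to a strain engineered with DNA damage repair alterations.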

`COc1cc2ccc(Cc3nccc4cc(OC)c(OC)cc34)cc2cc1OC`: the growth inhibition in assay [1] was 98.4% (active); in assay [2], 98.5% (active); in assay [3], 99% (active); in assay [4] it was 91% (active); in assay [5], 97% (active).

For `CCC/C(=N\NC(=S)N1CCN(c2ccccn2)CC1)c1ccccn1`, the growth inhibition is 87.3% (active) in assay [1]; 90.3% (active) in assay [2]; 88.8% (active) in assay [3]; 80.5% (active) in assay [4]; 20.9% in assay [5].

Take `COC1OC(COS(=O)(=O)c2ccc(C)cc2)C(OS(=O)(=O)c2ccc(C)cc2)C(OS(=O)(=O)c2ccc(C)cc2)C1OS(=O)(=O)c1ccc(C)cc1` (configuration not stated): the growth inhibition in assay [1] was -7.45%; in assay [2], -16.5%; in assay [3], -11.7%; in assay [4], -8.6%; in assay [5], 0.75%.

`Clc1ncc(Cl)c(Cl)n1`: the growth inhibition in assay [1] was 68.7%; in assay [2], 18.6%; in assay [3] it was -46.8%; in assay [4] it was -22.5%; in assay [5], -50.8%.

In the case of `CCCCCCCCCCCCCCCCCCCCCCCCCCBr`, the growth inhibition in assay [1] was 0.85%; in assay [2], 0.8%; in assay [3], 9.7%; in assay [4], -9.95%; in assay [5], 10.4%.

Regarding `C=C(C)C1CC[C@@](C)(O)[C@H](C#N)C1` (some centres not stated), the growth inhibition in assay [1] is 6.15%; in assay [2] it was -15.7%; in assay [3] it was -22.8%; in assay [4], -12.2%; in assay [5] it was -38.5%.

Regarding `COc1c(OC(C)=O)c(OC(C)=O)cc2c1-c1ccc(SC)c(=O)cc1C(NC(C)=O)CC2` (configuration not stated), the growth inhibition is 23.2% in assay [1]; 3.5% in assay [2]; -28.8% in assay [3]; -24.6% in assay [4]; -33.8% in assay [5].

Regarding `O=C(O)CCCCCCCC(=O)O`, the growth inhibition in assay [1] was 15.4%; in assay [2], -0.45%; in assay [3] it was 16.9%; in assay [4], -3.05%; in assay [5], 5.5%.

Regarding `CCc1ccccc1NC(=O)C(=O)CC(=O)c1sc(Nc2ccccc2Cl)nc1C`, the growth inhibition in assay [1] is 6.25%; in assay [2] it was 6.15%; in assay [3], 26%; in assay [4] it was -16.6%; in assay [5], -2.65%.

For the compound `COC1OC(CO)C(O)C(O)C1OS(=O)(=O)c1ccc(C)cc1` (configuration not stated), the growth inhibition in assay [1] is 5.7%; in assay [2], -3%; in assay [3], -10.1%; in assay [4], 1.75%; in assay [5] it was -1.85%.

In the case of `C/C(=N\NC(=S)N1CCN(c2ccccn2)CC1)c1cccc(C)n1`, the growth inhibition in assay [1] is 90.3% (active); in assay [2], 92.7% (active); in assay [3], 91.8% (active); in assay [4] it was 91.3% (active); in assay [5], 89.5% (active).

With `O/N=C/c1ccco1`, the growth inhibition in assay [1] was 1.2%; in assay [2] it was -9.85%; in assay [3], 7.75%; in assay [4] it was -1.15%; in assay [5], -6.55%.

`CC(=O)c1cccc(N=NN(C)C)c1`: the growth inhibition in assay [1] was 41%; in assay [2], 36.5%; in assay [3] it was 58%; in assay [4], 6.35%; in assay [5], 40.2%; in assay [6], 46.8%.

For the compound `C[Si](C)(C)OC1CC(=O)OC1n1cc(F)c(=O)[nH]c1=O` (configuration not stated), the growth inhibition in assay [1] was 56.8%; in assay [2], 81.6% (active); in assay [3], 75.8% (active); in assay [4], -1.15%; in assay [5], 21.8%.

For `CCOC(=O)c1c2ccc(/C=C/C(=O)OC)ccc-2c(C(=O)OCC)c1N`, the growth inhibition in assay [1] was -23.8%; in assay [2] it was -24.4%; in assay [3] it was -23.4%; in assay [4], -23.2%; in assay [5] it was -37.6%.

As for `CCC(C)C(O)C(C)C` (configuration not stated), the growth inhibition was 11.3% in assay [1]; -18.1% in assay [2]; -15.6% in assay [3]; 13.6% in assay [4]; -4.6% in assay [5].

`CCCCN(C#N)CCCC`: the growth inhibition in assay [1] is 3%; in assay [2], 1.75%; in assay [3], 27.6%; in assay [4], -97.3%; in assay [5], -16.1%.

Consider `Cc1nc2c(n1-c1ccc(Br)cc1)C(=O)c1ccccc1C2=O`, for which the growth inhibition in assay [1] is 33.9%; in assay [2] it was -17.9%; in assay [3], -4.4%; in assay [4] it was 12.3%; in assay [5], -30.2%.

`COc1cc(-c2cc(=O)c3c(O)c(OC)c(OC)c(OC)c3o2)cc(OC)c1OC`: the growth inhibition was -9.45% in assay [1]; -2.7% in assay [2]; -10.8% in assay [3]; -10% in assay [4]; -20.8% in assay [5].

With `S=C(NC1CCCCC1)SSSC(=S)NC1CCCCC1`, the growth inhibition in assay [1] was -6.7%; in assay [2], -4.65%; in assay [3] it was -8.05%; in assay [4], 15.2%; in assay [5] it was -17.4%.

Consider `Cc1cc(Cl)ccc1NC(=O)C(=O)Cc1ccc([N+](=O)[O-])c([N+](=O)[O-])c1CC(=O)C(=O)Nc1ccc(Cl)cc1C`, for which the growth inhibition in assay [1] was -10.6%; in assay [2] it was -30.4%; in assay [3] it was -13.6%; in assay [4], -7.8%; in assay [5] it was 18.6%; in assay [6] it was 7%.

As for `C=C1COC(O)(C2OCOC(C3CC(=O)NC(=O)C3)C2O)C1C` (configuration not stated), the growth inhibition in assay [1] was 88% (active); in assay [2], 91.2% (active); in assay [3], 91.5% (active); in assay [4], 89.8% (active); in assay [5] it was 89.2% (active).

Consider `Oc1cc(Cl)cc2cccnc12`, for which the growth inhibition was 87.8% (active) in assay [1]; 91.5% (active) in assay [2]; 88.8% (active) in assay [3]; 91.6% (active) in assay [4]; 90% (active) in assay [5].

For `CC(=O)OCC(OC(C)=O)C(OC(C)=O)C(/C=N/N(C(C)=O)S(=O)(=O)c1ccc(/C=C2\NC(=O)NC2=O)cc1)OC(C)=O` (configuration not stated), the growth inhibition is -42.5% in assay [1]; -23.6% in assay [2]; -34.6% in assay [3]; -2.45% in assay [4]; -18.9% in assay [5].
